Shown are actives, neighbours in structure and some others; about 3.1% of the full set was active somewhere.
CF NFkB block: cystic fibrosis NF-kB activation inhibition. inhibition, % at 5 µM. 360,000 compounds, 0.86% hits. KKLEB NF-kB-GFP reporter, PAF-induced, GFP fluorescence overnight;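 active = at least 50% inhibition at 5 µM, scaled per plate between neutral and stimulator controls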;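 note: PAF is a Pseudomonas aeruginosa culture filtrate used as stimulus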
PPC-1+TRAIL kill: kills PPC-1 cancer cells in the presence of TRAIL; PPC-1 cells + TRAIL, ATPLite viability luminescence; cell killing (% activity), % at 4 µM or 5 µM; 220,000 compounds, 0.41% hits;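 active = cell killing above 50% in the first pass at 4 µM, then a duplicate retest at 5 µM averaging 50% or more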
KKLEB tox: CF airway cell cytotoxicity counter-screen; KKLEB CF airway cells viability, ATPlite luminescence, overnight; active compounds read low; cells stimulated with P. aeruginosa culture filtrate; activity change (cytotoxicity), % at 5 µM; 360,000 compounds, 0.36% hits;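 active = corrected activity change at or below -50% at 5 µM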
Peg3 prom inh-1: inhibitors of Peg3 promoter | HeLa PEG-Prom luciferase reporter, luminescence, overnight | inhibition, % at 20 µM | 360,000 compounds, 1.7% hits;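 active = inhibition of at least 50% at 20 µM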
HIF-2a block: HIF-2a inhibition; 786-0 RCC cells HIF-2a reporter, luciferase luminescence, overnight; inhibition, % at 18.8 µM; 360,000 compounds, 0.72% hits;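 active = inhibition of the luminescence signal of 40% or more relative to plate controls, in a single-dose primary screen at 18.75 µM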
C8 TRAIL sens: caspase-8 TRAIL sensitization; NB7+C8 cells + TRAIL, ATPlite viability luminescence; inhibition (viability loss, TRAIL sensitization), % at 10 µM; 360,000 compounds, 1% hits; AID 624354;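 active = compounds causing at least 50% loss of cell viability in the single-dose screen, relative to plate controls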
Peg3 prom inh-2: Peg3 promoter inhibition confirmation | shares compounds with Peg3 prom inh-1 | HeLa PEG-Prom luciferase reporter, luminescence, overnight | inhibition, % at 20 µM | 1,300 compounds, 84% hits | AID 602417;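 active = at 20 µM dose, 40% or more inhibition averaged across four replicates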
CF NFkB conf: confirmation of cystic fibrosis induced NF-kB inhibitors. shares compounds with CF NFkB block. KKLEB CF airway cells, PAF-induced NF-kB-GFP fluorescence, overnight. inhibition, % at 5 µM. 1,300 compounds, 64% hits. AID 602472; in the data active = inhibition above about 40%;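 note: stimulus PAF is a Pseudomonas aeruginosa filtrate and not platelet activating factor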
HIF-2a inh conf: HIF-2a inhibition, single concentration confirmation. shares compounds with HIF-2a block. 786-0 RCC cells, HIF-2a luciferase reporter luminescence, overnight. inhibition, % at 18.8 µM. 1,800 compounds, 56% hits. AID 651580;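 active = mean inhibition across four replicates of at least 40 percent at the single tested concentration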
HIF-1a counter: HIF-1a inhibition counter-screen for HIF-2a hits; shares compounds with HIF-2a block; MiaPaCa-2 HIF-1a luciferase reporter, desferoxamine, overnight; inhibition, % at 18.8 µM; 1,800 compounds, 72% hits; AID 651589;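 active = mean inhibition of the reporter signal across four replicates at the single tested dose of 50% or more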
Numbers stand for hits.

Screening CCOC(=O)c1cnc(SCc2ccc(Cl)c(Cl)c2)nc1N1CC1 returned CF NFkB block 67, KKLEB tox inactive, Peg3 prom inh-1 inactive, HIF-2a block inactive, C8 TRAIL sens inactive and CF NFkB conf inactive.
`CCNC(=O)[C@H]1O[C@@H](n2cnc3c(N)ncnc32)[C@H](O)[C@@H]1O` gave CF NFkB block inactive, PPC-1+TRAIL kill inactive, KKLEB tox inactive, Peg3 prom inh-1 inactive, HIF-2a block inactive and C8 TRAIL sens inactive.
CS(=O)(=O)c1ccc(C2=C(CNC(=O)c3cccnc3)[C@H]3CC[C@@H](C2)N3Cc2ccccc2)cc1 was read as CF NFkB block inactive, KKLEB tox inactive, Peg3 prom inh-1 inactive, HIF-2a block inactive and C8 TRAIL sens inactive.
`CC1=CC2OC3CC4OC(=O)C=CC=CC(=O)OCCC(C)C(O)C(=O)OCC2(CC1)C4(C)C31CO1` (stereo not given) gave CF NFkB block 90, KKLEB tox inactive, Peg3 prom inh-1 97, HIF-2a block 75, C8 TRAIL sens 56, HIF-2a inh conf 71 and HIF-1a counter 103.
`COc1ccc(C(CNC(=O)Cc2ccc(Cl)c(Cl)c2)N2CCCCC2)cc1` (stereo not given) gave CF NFkB block inactive, KKLEB tox inactive, Peg3 prom inh-1 inactive, HIF-2a block inactive and C8 TRAIL sens inactive.
COc1cc2c(cc1/C=C/[N+](=O)[O-])OCO2 was read as CF NFkB block inactive, PPC-1+TRAIL kill inactive, KKLEB tox inactive, Peg3 prom inh-1 110, HIF-2a block 71, C8 TRAIL sens inactive, HIF-2a inh conf 79 and HIF-1a counter 98.
For C=C1C(=O)OC2C1CCC(C)C1(O)C=CC(=O)C21C (stereo not given) the results were CF NFkB block inactive, KKLEB tox inactive, Peg3 prom inh-1 106, HIF-2a block 47, C8 TRAIL sens inactive, HIF-2a inh conf inactive and HIF-1a counter 99.
For CCN(CCCl)c1cc(CN(C)C)cc(NC(=O)c2ccc(C(=O)Nc3cc(CN(C)C)cc(N(CC)CCCl)c3)cc2)c1 the results were CF NFkB block 80, KKLEB tox -89, Peg3 prom inh-1 101, HIF-2a block 70, C8 TRAIL sens 95 and Peg3 prom inh-2 99.
`CCN(CC)C(=O)c1ccc(NC(=O)c2cccc(C(F)(F)F)c2)cc1` gave CF NFkB block inactive, PPC-1+TRAIL kill inactive, KKLEB tox inactive, Peg3 prom inh-1 inactive, HIF-2a block inactive and C8 TRAIL sens inactive.
Screening COc1cccc(C2CC3C(=O)C=CC2N3Cc2ccccc2)c1 (stereo not given) returned CF NFkB block inactive, PPC-1+TRAIL kill inactive, KKLEB tox inactive, Peg3 prom inh-1 68, HIF-2a block 48, C8 TRAIL sens inactive, Peg3 prom inh-2 71, HIF-2a inh conf 57 and HIF-1a counter inactive.
`O=C(NCC1=C(c2ccc3ccccc3c2)C[C@@H]2CC[C@H]1N2Cc1ccco1)c1cccnc1` gave CF NFkB block inactive, KKLEB tox inactive, Peg3 prom inh-1 inactive, HIF-2a block inactive and C8 TRAIL sens inactive.
Screening CC(C)(C)C(=O)N1Cc2cc(N3CCCCC3)ccc2-n2nncc2C1 returned CF NFkB block inactive, KKLEB tox inactive, Peg3 prom inh-1 inactive, HIF-2a block inactive and C8 TRAIL sens inactive.
C[C@H]1C(=O)O[C@@H]2CCN3CC=C(COC(=O)[C@](C)(O)[C@]1(C)O)[C@H]23 was read as CF NFkB block inactive, KKLEB tox inactive, Peg3 prom inh-1 inactive, HIF-2a block inactive and C8 TRAIL sens inactive.
`CN(C)C1C(=O)C(C(N)=O)=C(O)C2(O)C(=O)C3=C(O)c4c(O)cccc4C(C)(O)C3C(O)C12` (stereo not given) gave CF NFkB block inactive, KKLEB tox inactive, Peg3 prom inh-1 inactive, HIF-2a block inactive and C8 TRAIL sens inactive.
COc1ccc(CC2C(=O)NC(C)C(=O)N(C)C3C(=O)N(C)C(Cc4ccc(O)c(c4)Oc4ccc(cc4)C3O)C(=O)NC(C)C(=O)NC(C)C(=O)N2C)cc1 (stereo not given) was read as CF NFkB block 82, KKLEB tox inactive, Peg3 prom inh-1 96, HIF-2a block 87, C8 TRAIL sens 66 and Peg3 prom inh-2 98.
`CCN(CC)C(=O)Cn1cc(/C=C2\C(=O)NC(=O)N(c3ccccc3F)C2=O)c2ccccc21` gave CF NFkB block inactive, KKLEB tox inactive, Peg3 prom inh-1 58, HIF-2a block 44, C8 TRAIL sens inactive and Peg3 prom inh-2 92.
CC12CCC3C(CCC4CC(=O)C(C(O)C(F)(F)F)CC43C)C1CCC2O (stereo not given) was read as CF NFkB block inactive, KKLEB tox inactive, Peg3 prom inh-1 inactive, HIF-2a block inactive and C8 TRAIL sens inactive.
`COc1cc(C2c3cc4c(c(O)c3CC3COC(=O)C32)OCO4)cc(OC)c1OC` (stereo not given) gave CF NFkB block 51, KKLEB tox inactive, Peg3 prom inh-1 inactive, HIF-2a block inactive, C8 TRAIL sens inactive and CF NFkB conf 90.
Screening C=Cc1cc(OC)c2c(c1)c(=O)oc1c2cc(OC)c2c(O)ccc(C3OC(C)C(O)C(C)(O)C3O)c21 (stereo not given) returned CF NFkB block 79, KKLEB tox inactive, Peg3 prom inh-1 106, HIF-2a block 52, C8 TRAIL sens inactive and Peg3 prom inh-2 98.
`Cc1ccc(S(=O)(=O)c2nc(-c3ccccc3Cl)oc2N(C)C2CCN(C)CC2)cc1` gave CF NFkB block inactive, KKLEB tox inactive, Peg3 prom inh-1 64, HIF-2a block inactive, C8 TRAIL sens inactive and Peg3 prom inh-2 78.
For C=C1C(=O)O[C@H]2[C@H]1[C@H](OC(=O)CC(=O)O[C@@H]1C[C@@H](C)[C@@H]3C=CC(=O)[C@@]3(C)[C@H]3OC(=O)C(=C)[C@H]13)C[C@@H](C)[C@H]1C=CC(=O)[C@]12C the results were CF NFkB block inactive, PPC-1+TRAIL kill inactive, KKLEB tox inactive, Peg3 prom inh-1 inactive, HIF-2a block inactive and C8 TRAIL sens inactive.
`O=P1(NCCCl)OCCC(OO)N1CCCl` (stereo not given) gave HIF-2a block inactive and C8 TRAIL sens inactive.
`CC1=CC2OC3CC4OC(=O)C=CC=CC(C(C)O)OCC(O)C5(C)OC5C(=O)OCC2(CC1O)C4(C)C31CO1` (stereo not given) gave CF NFkB block 96, KKLEB tox inactive, Peg3 prom inh-1 102, HIF-2a block 78, C8 TRAIL sens 67, HIF-2a inh conf 66 and HIF-1a counter 106.
